Some test systems named below: DU-145 prostate; K-562 leukemia; MALME-3M melanoma; MDA-MB-231 breast; RXF 393 renal; SF-268 CNS; SF-295 CNS; SF-539 CNS; UACC-257 melanoma.
Assay in all cases: NCI-60 one-dose screen, 48 h (100 = growth as untreated, 0 = no growth, -100 = all killed)
What all share (conditions): 10 µM unless noted

Consider 15 compounds from PubChem BioAssay (NCI).

The structures appear in SMILES notation. The panel holds about 83,000 compounds, 20% with a hit somewhere; the sample as a whole holds those more often.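 96-well plates, one dose, 48 hours. Percent growth reported; active if below 10.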 Unmarked numbers belong to inactive results. The source made the active and inactive calls.

Take `CCOP1(=O)CC(C)=C(Cl)C(P(=O)(O)O)C1` (stereo not given): the growth with DU-145 prostate was 109%; in the assay on K-562 leukemia, 101%; in the assay on MALME-3M melanoma, 95.1%; in the assay with MDA-MB-231 breast it was 100%; in the assay on RXF 393 renal it was 96%; in the assay on SF-268 CNS, 109%. The values for the growth with SF-295 CNS, with SF-539 CNS and in the assay with UACC-257 melanoma were 109%, 105% and 87.3%, respectively.
Regarding `CC(O)c1cc[cH-]c1.[Fe+2].c1cc[cH-]c1` (stereo not given), the growth in the assay with DU-145 prostate is 108%; in the assay with K-562 leukemia it was 102%; with MALME-3M melanoma, 102%; in the assay on MDA-MB-231 breast it was 110%; with RXF 393 renal, 95.6%; with SF-268 CNS, 108%. The figures for the growth in the assay on SF-295 CNS, in the assay on SF-539 CNS and with UACC-257 melanoma were 98.8%, 97% and 96.9%, respectively.
As to `Brc1c(-c2ccncc2)nc2n1CCS2`, the growth was 116% in the assay on DU-145 prostate; 111% in the assay with K-562 leukemia; 114% in the assay on MALME-3M melanoma; 101% in the assay with MDA-MB-231 breast; 84.6% with RXF 393 renal; 107% with SF-268 CNS. Also, the figures for the growth in the assay on SF-295 CNS, with SF-539 CNS and with UACC-257 melanoma were 102%, 119% and 91.1%, respectively.
Regarding `Cc1ccc2c(O)c(O)cc(NC(C)CCCN)c2n1` (stereo not given), the growth was 74.5% in the assay on DU-145 prostate; 42.1% with K-562 leukemia; 81.6% with MALME-3M melanoma; 57.2% with MDA-MB-231 breast; 93.3% in the assay on RXF 393 renal; 92.2% with SF-268 CNS. The values for the growth with SF-295 CNS, with SF-539 CNS and in the assay with UACC-257 melanoma were 90.6%, 14.6% and 98.4%, respectively.
Turning to `O=C1C(=O)c2ccccc2C(O)=C1CCCc1ccc(C2CCCC2)cc1`, the growth in the assay on DU-145 prostate was 40.5%; in the assay with K-562 leukemia it was 19.2%; in the assay with MALME-3M melanoma it was 84%; in the assay on MDA-MB-231 breast it was 56.5%; in the assay with RXF 393 renal it was 57.9%; in the assay on SF-268 CNS it was 47.6%. Besides, the growth was 27.3% in the assay with SF-295 CNS, 22.9% in the assay with SF-539 CNS and 40.7% with UACC-257 melanoma.
`CC(=O)N1N=C(c2ccc(Cl)cc2)CC1c1cn(-c2ccccc2)nc1-c1ccc([N+](=O)[O-])cc1` (stereo not given): the growth in the assay with DU-145 prostate was 116%; in the assay on K-562 leukemia, 118%; with MALME-3M melanoma it was 92%; in the assay with MDA-MB-231 breast, 104%; with RXF 393 renal, 135%; in the assay with SF-268 CNS, 102%. The growth is 104% in the assay on SF-295 CNS, 93.6% in the assay on SF-539 CNS and 106% with UACC-257 melanoma.
Turning to `CCOC(=O)C1=C(C(F)(F)F)NC(=S)NC1CN1C(=O)c2ccccc2C1=O` (stereo not given), the growth in the assay with DU-145 prostate is 115%; in the assay with K-562 leukemia, 101%; in the assay on MALME-3M melanoma, 92.9%; with MDA-MB-231 breast, 90.2%; with RXF 393 renal it was 113%; in the assay with SF-268 CNS, 101%. Further, the growth was 93% in the assay on SF-295 CNS, 104% in the assay on SF-539 CNS and 110% with UACC-257 melanoma.
Take `OC(c1ccccc1)(c1ccccc1)C(F)(F)F`: the growth in the assay on DU-145 prostate is 109%; with K-562 leukemia, 99.7%; in the assay on MALME-3M melanoma, 122%; with MDA-MB-231 breast, 101%; with RXF 393 renal, 120%; in the assay with SF-268 CNS, 82.8%. For the same compound, the growth was 107% with SF-295 CNS, 101% in the assay with SF-539 CNS and 104% in the assay with UACC-257 melanoma.
Turning to `COc1cc2c(cc1OC)C(Cc1cc(OC)c(OC)cc1[N+](=O)[O-])=NCC2`, the growth is 101% in the assay on DU-145 prostate; 69% with K-562 leukemia; 101% in the assay with MALME-3M melanoma; 82.6% with MDA-MB-231 breast; 90.8% with RXF 393 renal; 90% in the assay with SF-268 CNS. The growth was 42.9% in the assay on SF-295 CNS, 80.6% in the assay with SF-539 CNS and 102% in the assay with UACC-257 melanoma.
On to `CC(=O)c1cc(Nc2cc(C)nc(N)n2)cc(C(C)=O)c1`, for which the growth in the assay with DU-145 prostate is 91.3%; in the assay on K-562 leukemia it was 81.3%; with MALME-3M melanoma, 45.3%; in the assay with MDA-MB-231 breast, 106%; in the assay on RXF 393 renal, 108%; with SF-268 CNS it was 99.8%. Further, the growth in the assay with SF-295 CNS is 114%; in the assay on SF-539 CNS it was 91.2%; in the assay on UACC-257 melanoma it was 103%.
`COc1ccc(-n2nnnc2-c2cn[nH]c2C(F)(F)F)cc1`: the growth with DU-145 prostate was 101%; in the assay on K-562 leukemia, 87.2%; with MALME-3M melanoma, 107%; in the assay with MDA-MB-231 breast it was 83.4%; with RXF 393 renal, -6.74% (active); in the assay on SF-268 CNS, 109%. For the same compound, the growth was 88.3% with SF-295 CNS, 89.6% in the assay with SF-539 CNS and 93.7% in the assay on UACC-257 melanoma.
Consider `CCC(CCCN1C(=O)c2ccccc2C1=O)Nc1cc(OC)cc2c(C)ccnc12` (stereo not given), for which the growth was 86.7% with DU-145 prostate; 72.4% in the assay on K-562 leukemia; 111% with MALME-3M melanoma; 81.1% with MDA-MB-231 breast; -10.2% (active) with RXF 393 renal; 113% in the assay on SF-268 CNS. Further, the growth is 93.3% with SF-295 CNS, 76.5% with SF-539 CNS and 88.6% in the assay with UACC-257 melanoma.
With `C/C=C(/C)C(=O)OC1C=C(CO)C(=O)C(OC(=O)C(C)(O)C(C)Cl)C1C(C)C` (stereo not given), the growth in the assay with DU-145 prostate was 3.58% (active); in the assay with K-562 leukemia, 1.56% (active); in the assay with MALME-3M melanoma, -76.6% (active); in the assay on MDA-MB-231 breast, -5.1% (active); in the assay on RXF 393 renal it was -63.6% (active); with SF-268 CNS, 10.4%. Moreover, the values for the growth in the assay with SF-295 CNS, in the assay with SF-539 CNS and in the assay on UACC-257 melanoma were -41.4% (active), -43.7% (active) and -19.7% (active), respectively.
As to `COc1cc(/C=C/C(=O)c2ccc(F)cc2)ccc1OCCCCOc1cc2c(cc1OC)C(=O)N1CCCC1C=N2` (stereo not given), the growth in the assay on DU-145 prostate is -72.1% (active); with K-562 leukemia it was -23.9% (active); with MALME-3M melanoma, -6.3% (active); in the assay with MDA-MB-231 breast, -15% (active); in the assay on RXF 393 renal, -71.6% (active); in the assay with SF-268 CNS, -12.4% (active). Moreover, the growth is -29.1% (active) in the assay with SF-295 CNS, -61.9% (active) in the assay on SF-539 CNS and 2.17% (active) with UACC-257 melanoma.
As for `COc1ccc(-c2cc(C#N)c(NNC(C)=O)[nH]2)cc1`, the growth in the assay with DU-145 prostate was 123%; in the assay with K-562 leukemia it was 47.5%; in the assay on MALME-3M melanoma, 106%; with MDA-MB-231 breast, 106%; in the assay with RXF 393 renal, 118%; in the assay on SF-268 CNS it was 122%. The figures for the growth in the assay on SF-295 CNS, with SF-539 CNS and in the assay on UACC-257 melanoma were 101%, 112% and 108%, respectively.
